High-throughput results: PubChem, National Center for Advancing Translational Sciences (NCATS)
Only some compounds are listed: those with a hit (about 11% of all), similar ones and a draw of the others.
3T3 cytotox: Cytotoxic Profiling in NIH 3T3 Cell Line of Diverse Libraries Using Quantitative High-Throughput Screening; NIH 3T3 viability, CellTiter-Glo ATP luminescence, 48-72 h; Potency, µM (highest dose often 96.7 µM), for the others: at the highest dose activity change, negative = cytotoxicity, hits mostly inhibitors; 4.3% of 94,000 active; AID 1345082, 2018; further: nearly all actives have a fitted effect of over 55% in size
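Viability of NIH 3T3 cells after 48 or 72 hr compound treatment at 37 °C was assessed by CellTiter-Glo, with luminescence imaged following a 10 min room-temperature step.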
NPR1 antag: Natriuretic polypeptide receptor (hNpr1) antagonism - Primary qHTS; Atrial natriuretic peptide receptor 1 (Homo sapiens), P16066; HEK293 hNpr1 GloSensor cGMP, ANP-stimulated luminescence; Potency, µM (series often up to 46.3 µM), inactives show at the top dose activity change, negative = inhibition, usual class: inhibitors; 1.6% of 76,000 active; AID 1347048, 2019; calls by dose curve; further: nearly all actives have a fitted effect of over 60% in size
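Compound pre-incubated 30 min at room temperature on GloSensor-loaded HEK293 cells stably carrying hNpr1 and the pGS-40F cGMP biosensor. Stimulation uses hNppA at 0.1 nM final; luminescence is taken at baseline and 20 min post-agonist.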
HEK293 tox: Cytotoxic Profiling in HEK 293 Cell Line of Diverse Libraries Using Quantitative High-Throughput Screening; 6.6% of 94,000 active; Potency, µM (doses to about 115 µM), for the others: top-dose activity change, negative = cytotoxicity, actives largely listed as inhibitors; HEK 293 viability, ATP luminescence (CellTiter-Glo), 48-72 h; further: nearly all actives have a fitted effect of over 60% in size
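250 HEK 293 cells/well; compound by pintool; incubated 48 or 72 hr at 37 degree Celsius; CellTiter-Glo added, 10 min RT, luminescence imaged.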
Luciferase inh: Firefly luciferase inhibition profiling of diverse chemical library using quantitative high-throughput screening; purified P. pyralis luciferase, luminescence, biochemical; Potency, µM (doses to about 115 µM), most hits filed as inhibitors; 2.5% of 76,000 active; AID 1347043, 2019; further: nearly all actives have a fitted effect of over 65% in size
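Biochemical qHTS: compound (6-point titration) added to 10uM D-luciferin plus 10uM ATP in Tris acetate pH 7.5 buffer with Mg, Tween-20 and BSA, then purified enzyme at 10nM; light output imaged.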
Starred values were filed as active, the others as inactive; i = inactive; u = inconclusive; x = no result given; [ ] = remark or other dose. Unless noted, the call rests on the fitted dose curve; in most records, active means well fitted curve in the direction sought with a large enough effect; inconclusive means small, poorly fitted or top-dose-only effect, or another doubt; inactive means no such curve, though single readings can be large; an effect the other way counts as inactive or inconclusive. On the % scale 0 is the no-effect control and ±100 the full control effect; potency means the concentration at half of the fitted maximal effect.

SMILES | 3T3 cytotox | NPR1 antag | HEK293 tox | Luciferase inh
Cc1nc(C2CC23CCN(S(=O)(=O)c2cccnc2)CC3)no1 (centres undefined) | -8.1% | x | 4.3% | x
COc1ccc(-c2cnc3n[nH]c(-c4ccccc4)c3n2)cc1 | 79.4µM* | -1.4%[70.6 µM] | 89.1µM* | i
O=C(Cc1cccc(F)c1)N1CCC2(CC1)NCCc1c2[nH]c2ccccc12 | u | -7.2% | u | i
Cc1ccccc1S(=O)(=O)N1CCn2c(nn(CC3CC3)c2=O)C1 | -0.6% | -0.1% | -1.4% | i
O=C(NC[C@H]1Cn2c(-c3ccc(Cl)cc3)cnc2CO1)c1cccnc1 | u | -4.4%[70.6 µM] | 22.4µM* | u
COc1ccc(NC(=O)Cc2c[nH]c3ncc(-c4ccccc4)cc23)cc1OC | u | u | 89.1µM* | i
CCn1ccnc1CN1CC[C@H](N2CCN(C)CC2)[C@H](CCC(=O)O)C1 | i | 1.5% | 1.3% | i
COc1ccc(C(=O)N2CCC3(CC2)CC(Cc2nc(-c4ccccc4)no2)CCO3)cc1 (centres undefined) | u | 7.08µM* | 12.6µM* | u
OCC1(CN2CCCC2)CCN(Cc2ccc3ccccc3c2)CC1 | 39.8µM* | 3.0% | 39.8µM* | i
O=C(C[C@@H]1CCNC[C@@H]1Cc1cc(-c2ccccc2)on1)NCc1ccc(F)cc1 | 39.8µM* | -10.4%[70.6 µM] | 39.8µM* | i
Cc1cccc(S(=O)(=O)N(C)CC2CCOC2)c1 (centres undefined) | i | -1.7% | 9.4% | i
Cc1cccc(CNC(=O)C2CC(c3ccc(F)c(C)c3)CN(C(=O)c3ccccc3)C2)c1 (centres undefined) | 25.1µM* | -3.8% | 39.8µM* | i
Cc1ccccc1Nc1cc2c(nc1-c1ccccc1)nc(C(=O)NCCN(C)C)n2C | 31.6µM* | 1.7%[70.6 µM] | 39.8µM* | i
COc1cccc(N2C(=O)NC(=NC3CCCCC3)C23CCN(C(=O)c2ccccc2)C3)c1 (centres undefined) | -5.8% | -5.2% | u | i
O[C@@H]1C[C@@H](c2nc(-c3ccc(OC(F)(F)F)cc3)no2)N(C2CCOCC2)C1 | u | -9.6%[70.6 µM] | u | 39.8µM*
O=C(C1CCCC1)N1CCN(Cc2ccccc2-c2cccnc2)CC1 | u | x | 50.1µM* | x
O=C(NCc1ccc(F)cc1F)c1ccc(N2CC3CC(C2)[C@H]2CCCC(=O)N2C3)nc1 (some centres undefined) | 28.2µM* | 3.5% | -2.2% | i
COc1ccc(Cn2c(C3CCN(C(=O)c4ccccc4)CC3)n[nH]c2=O)cc1 | -12.6% | 4.6% | 0.9% | i
COc1ccc(C(=O)N2CCCC2C(=O)N2CCCC(c3nc4ncccc4[nH]3)C2)cc1 (centres undefined) | i | x | 0.2% | x
COc1ccc(-c2cccc(C(=O)N3CCN([S+](=O)([O-])c4cccs4)CC3)c2)nn1 | -13.5% | x | u | x
Cc1cc(Cn2cc3c4c(cccc42)[C@H](CC(C)C)N[C@H](C(=O)NCC2CC2)C3)no1 | 89.1µM* | -6.4%[70.6 µM] | 79.4µM* | i
COC(=O)CNC(=O)C1CCCN(c2nccc(Nc3ccccc3F)n2)C1 (centres undefined) | -27.1% | x | -15.8% | x
O=C(C[C@@H]1CCNC[C@@H]1Cc1cc(-c2ccc(F)cc2)on1)Nc1ccccc1 | 35.5µM* | -14.0%[70.6 µM] | 39.8µM* | i
COc1cccc(CN2CCCn3nc(C)c(-c4ccccc4[S+](C)(=O)[O-])c32)c1 | u | -14.6%[70.6 µM] | u | i
O=C(C1CCC1)N1CCC(C(=O)N2CC(Oc3ccccc3)C2)CC1 | -5.0% | 6.1% | -27.3% | i
SMILES | 3T3 cytotox | NPR1 antag | HEK293 tox | Luciferase inh
COCCc1noc([C@@H]2CN(CC(C)C)C[C@H]2CO)n1 | 0.1% | 0.7% | i | i
O=C1NCCCCCN(C(=O)CC2CCCCC2)[C@@H]2C[C@@H](C(=O)N3CCc4ccccc4C3)C[C@H]12 | u | -17.7% | u | i
O=C(c1ccc(C(F)(F)F)cc1)N1CCC2(C1)C(=O)N(Cc1ccccc1)c1ccccc12 (centres undefined) | 25.1µM* | u | 22.4µM* | i
CC(=O)c1cccc(NC(=O)Cn2c(-c3ccc(F)cc3)nc(C)c(CCO)c2=O)c1 | u | -6.1% | u | i
O=C(Cc1cccc(O)c1)N1CC(CNc2ccccc2)C2(C1)CN(c1ccccc1)C2 (centres undefined) | 22.4µM* | -17.5%[70.6 µM] | 31.6µM* | i
COc1ccc(-c2cnc([C@@H]3COCCN3Cc3ccc(C)cc3)[nH]2)cc1 | u | -19.8%[70.6 µM] | u | i
CCN1C(=O)CCN(Cc2cn(C)c3ccccc23)CC12CCOCC2 | u | x | 79.4µM* | x
COc1ccc(C(=O)N2CCN(C(=O)c3nc4cccnc4n(C4CC4)c3=O)CC2)cc1 | -20.1% | x | -6.9% | x
O=C(N[C@@H]1CN(Cc2ccc(Cl)c(F)c2)C[C@H]1CO)C1CCC1 | -13.2% | 3.3% | u | i
CN(CCCN1CCOCC1)Cc1nc(-c2ccc(Cl)cc2)no1 | -13.3% | -1.8% | -20.1% | i
CCNC(=O)N[C@@H]1C=C[C@@H](c2c(C)nn(-c3ccccc3[N+](=O)[O-])c2C)C1 | -25.6%[174 µM] | -27.2%[70.6 µM] | u | u
O=C1NC2(CCN(Cc3ccc(OC(F)(F)F)cc3)C2)Oc2ccccc21 (centres undefined) | u | 7.7% | u | i
C[S+](=O)([O-])c1cccc(-c2nnc3ccc(C(=O)NCCCc4ccccc4)cn23)c1 | -24.4% | x | -13.9% | x
N#Cc1cccc(C(=O)NC2CCN(c3cc(-c4ccc(F)cc4)[nH]n3)CC2)c1 | u | -22.7% | u | i
CC(C)(C)CC(=O)N1CCC(O)(c2csc(CN3CCc4ccccc4C3)n2)CC1 | u | -20.8%[70.6 µM] | 70.8µM* | i
Cc1cc(Cl)ccc1S(=O)(=O)N1CC(c2nc(-c3ccncc3)no2)C1 | u | 12.6µM* | u | i
Cc1ccc(-c2noc([C@@H]3C[C@H](NS(=O)(=O)c4ccc(Cl)cc4)CN3C)n2)cc1 | u | u | 79.4µM* | 22.4µM*
CC(=O)Nc1ccc(CN2CCC3(CC2)CC(=O)c2ccccc2O3)cc1 | u | 0.0% | -15.2% | i
CN1CCc2c([nH]c3ccccc23)C12CCN(C(=O)c1ccc(Cn3ccnc3)o1)CC2 | -23.8% | 0.6% | 89.1µM* | i
O=C(c1ccccc1)N1CCC2(CC1)C(=NC1CCCCC1)NC(=O)N2c1cc(F)cc(F)c1 | 31.6µM* | x | -9.4% | x
CCN(CC)Cc1cnc2c(C(=O)N3CCCCCCC3)cnn2c1 | -0.5% | 7.4% | 4.9% | i
COC(=O)CNC(=O)[C@@H]1CCCN1C(=O)c1cccc(-c2ccccc2OC)c1 | -10.7% | x | u | x
COCCc1noc(-c2nc(-c3ccccc3)no2)n1 | -9.8% | -5.2% | -24.2% | 20µM*
COc1ccc(CN2CCNc3cc(-c4ccccc4)ncc3C2)cc1O | u | -15.9%[70.6 µM] | 89.1µM* | i
